The nature of test [1]: qHTS assay to identify small molecule that activate the aryl hydrocarbon receptor (AhR) signaling pathway - cell viability counter screen (AID 743086). Note: nearly all actives have a fitted effect of over 45% in size. Note: potency is the fitted concentration of half-maximal effect. The method, boiled down:
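HepG2-AhR-luc (HG2L7.5c1) cells, 4000/well, treated 24 h at 37 C with compound; viability measured as CellTiter-Fluor fluorescence after 30 min in the same wells as the luciferase read.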
A general note: In qHTS, concentration-response curves come from the screen itself.

Test [2] deals with Peroxisome proliferator-activated receptor gamma (Homo sapiens) (UniProt P37231). Nature of the test: qHTS assay to identify small molecule agonists of the peroxisome proliferator-activated receptor gamma (PPARg) signaling pathway (AID 743094; active = well fitted activation curve with a large enough effect in the signal ratio in the repeat runs, not every such curve was filed as active; the % refers to the signal ratio; note: potency is the fitted concentration of half-maximal effect). The method in brief: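 Cell-based bla reporter, HEK293H background, PPARg-driven UAS. Pre-incubation 5 h, 37C, 5% CO2. Compound 17 h, 37C. Substrate 1 h RT; fluorescence.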
Sequence of Peroxisome proliferator-activated receptor gamma (Homo sapiens) (P37231 whole entry, looked up): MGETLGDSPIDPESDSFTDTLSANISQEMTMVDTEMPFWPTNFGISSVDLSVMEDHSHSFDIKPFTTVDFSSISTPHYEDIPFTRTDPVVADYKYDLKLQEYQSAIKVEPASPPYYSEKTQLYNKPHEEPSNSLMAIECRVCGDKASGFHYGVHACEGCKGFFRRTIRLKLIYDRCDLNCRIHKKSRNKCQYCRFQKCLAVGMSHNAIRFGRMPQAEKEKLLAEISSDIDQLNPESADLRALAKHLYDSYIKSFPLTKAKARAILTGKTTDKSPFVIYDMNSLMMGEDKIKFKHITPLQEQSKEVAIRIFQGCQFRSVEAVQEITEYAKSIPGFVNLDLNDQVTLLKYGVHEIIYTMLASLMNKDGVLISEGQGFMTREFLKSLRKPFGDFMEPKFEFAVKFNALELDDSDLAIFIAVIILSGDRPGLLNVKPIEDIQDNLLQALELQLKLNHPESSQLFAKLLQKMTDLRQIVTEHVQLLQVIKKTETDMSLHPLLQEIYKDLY

The target of test [3] is Aryl hydrocarbon receptor (Homo sapiens) (UniProt P35869). Nature of the test: qHTS assay to identify small molecule that activate the aryl hydrocarbon receptor (AhR) signaling pathway (AID 743085).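 For activation: HG2L7.5c1 human HepG2 liver cells with stably integrated DRE-driven firefly reporter; series mostly up to about 70 µM.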 Note: nearly all actives have a fitted effect of over 15% in size. Note: potency is the fitted concentration of half-maximal effect. The method in brief:
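Measured in HG2L7.5c1 cells: CellTiter-Fluor signal (30 min incubation, 37C) for viability, then luciferase luminescence (30 min, room temperature). Compound contact time was 24 h at 37C, following a 5 h pre-incubation.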

A short description of test [4]: qHTS assay to identify small molecule antagonists of the peroxisome proliferator-activated receptor gamma (PPARg) signaling pathway - cell viability counter screen (AID 743194). Note: nearly all actives have a fitted effect of over 55% in size. Note: potency is the fitted concentration of half-maximal effect. The method in brief: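 Cytotoxicity counter screen in PPARg-bla HEK293H cells, same wells as reporter assay. Compounds plus 50 nM rosiglitazone (final) for 17 h at 37 C, then viability read by CellTiter-Glo luminescence.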

Test [5] is described as follows: qHTS assay for small molecule agonists of the antioxidant response element (ARE) signaling pathway - cell viability counter screen (AID 743203; calls by dose curve; note: nearly all actives have a fitted effect of over 55% in size; note: potency is the fitted concentration of half-maximal effect). The method in brief:
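Measured in the same wells as the beta-lactamase ARE reporter, this read-out is CellTiter-Glo luminescence from HepG2 ARE-bla cells given compounds for 16 hrs.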

Test [6] in a line: qHTS assay for small molecule activators of the heat shock response signaling pathway (AID 743210; active = well fitted activation curve with a large enough effect in the signal ratio in the repeat runs, with a control signal flat, not every such curve was filed as active; the % refers to the signal ratio;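 note: HeLa cells with beta-lactamase reporter driven by heat shock elements; series mostly up to about 63 µM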). The method in brief:
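Beta-lactamase reporter read-out: FRET substrate fluorescence after 2.5 h at RT, following 5 h compound treatment at 37 C of HeLa cells carrying HSE-driven bla reporter; quantitative HTS format.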

The nature of test [7]: qHTS assay for small molecule agonists of the antioxidant response element (ARE) signaling pathway (AID 743202; active = well fitted activation curve with a large enough effect in the signal ratio in the repeat runs, not every such curve was filed as active; the % refers to the signal ratio). The method, boiled down: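 HepG2 ARE-bla reporter line, 2,000 cells/well; 5 h preincubation 37 C/5% CO2; compound (DMSO) 16 h 37 C; B/G FRET substrate 2 h RT; fluorescence intensity.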
Test [8] in a line: qHTS assay for small molecule activators of the heat shock response signaling pathway - cell viability counter screen (AID 743209). Note: nearly all actives have a fitted effect of over 50% in size. Note: potency is the fitted concentration of half-maximal effect. The method in brief:
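Same-well multiplex: after 2.5 h room-temperature incubation with LiveBLAzer B/G substrate and fluorescence reading, CellTiter-Glo reagent was added to HSE-bla HeLa cells that had received compound for 5 h at 37 C; luminescence read after 30 min.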

The structures appear in SMILES notation. Inconclusive results are not listed. Active and inactive are the calls of the source. Unless noted, calls come from the whole dose curve; as a rule, active = well fitted curve in the direction sought with a large enough effect in the repeat runs; inconclusive = weak or mixed curves; inactive = no such curve, though single readings can be large; an effect the other way counts as inactive or inconclusive. Non-standard residues stand in square brackets, D forms with d. Residues, ends and D or L forms follow the SMILES beside them. Orn = NCCC[C@H](N)C(=O)O

Sequence of Aryl hydrocarbon receptor (Homo sapiens) (P35869 whole entry, looked up): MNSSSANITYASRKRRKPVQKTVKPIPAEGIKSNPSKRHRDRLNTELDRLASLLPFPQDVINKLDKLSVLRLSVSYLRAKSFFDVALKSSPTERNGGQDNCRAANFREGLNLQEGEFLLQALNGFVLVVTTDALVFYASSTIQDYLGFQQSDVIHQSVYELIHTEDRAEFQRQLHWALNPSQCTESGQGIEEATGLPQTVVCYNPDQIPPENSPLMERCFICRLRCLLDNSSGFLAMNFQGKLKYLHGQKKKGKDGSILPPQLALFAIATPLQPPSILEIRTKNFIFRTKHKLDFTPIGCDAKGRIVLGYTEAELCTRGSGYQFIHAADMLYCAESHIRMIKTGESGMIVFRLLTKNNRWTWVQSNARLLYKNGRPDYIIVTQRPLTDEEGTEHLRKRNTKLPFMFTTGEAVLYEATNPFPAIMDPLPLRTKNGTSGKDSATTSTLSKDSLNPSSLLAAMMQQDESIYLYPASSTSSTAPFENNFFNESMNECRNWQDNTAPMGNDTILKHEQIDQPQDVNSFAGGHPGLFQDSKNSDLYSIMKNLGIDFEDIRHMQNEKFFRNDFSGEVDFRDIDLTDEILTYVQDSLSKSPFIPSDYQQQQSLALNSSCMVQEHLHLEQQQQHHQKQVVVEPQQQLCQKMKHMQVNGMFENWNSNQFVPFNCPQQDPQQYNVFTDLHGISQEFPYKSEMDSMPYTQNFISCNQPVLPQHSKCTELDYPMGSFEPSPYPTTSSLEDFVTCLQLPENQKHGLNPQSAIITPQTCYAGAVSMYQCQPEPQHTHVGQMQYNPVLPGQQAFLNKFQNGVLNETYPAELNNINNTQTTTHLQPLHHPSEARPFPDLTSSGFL

`COc1cc(NS(C)(=O)=O)ccc1Nc1c2ccccc2nc2ccccc12`: the figures for the Potency in test [1] and in test [2] were 13.3 µM (active) and 21.3 µM (active), respectively.
For the compound `CC(C)C[C@@H]1NC(=O)[C@H](CCCN)NC(=O)[C@H](C(C)C)NC(=O)[C@@H]2CCCN2C(=O)[C@@H](Cc2ccccc2)NC(=O)[C@H](CC(C)C)NC(=O)[C@H](CCCN)NC(=O)[C@H](C(C)C)NC(=O)[C@@H]2CCCN2C(=O)[C@@H](Cc2ccccc2)NC1=O` (cyclo(V[Orn]L[dF]PV[Orn]L[dF]P)), the Potency entry in test [3] was “inactive”.
`CN1CC[C@H](c2c(O)cc(O)c3c(=O)cc(-c4ccccc4Cl)oc23)[C@H](O)C1`: the Potency entry in test [4] and in test [5] was “inactive” in each case. Besides, the result in test [6] was inactive.
`NCCCC(=O)O`: the Potency result in test [3], in test [1] and in test [2] was “inactive” in each case.
Consider `O=C(Nc1ccccc1)c1cc(Cl)ccc1O`, for which the Potency in test [3] is 3.06 µM (active); in test [4], 6.92 µM (active). The Potency result in test [1] is “inactive”.
With `COc1c(Br)cc(Br)c(C)c1Br`, the Potency entry in test [1], in test [4], in test [7], in test [5] and in test [8] was “inactive” each time. For the same compound, the result in test [6] was inactive.
On to `CC1=C(/C=C/C(C)=C/C=C/C(C)=C\C(=O)O)C(C)(C)CCC1`, for which the Potency result in test [3] is “inactive”. Moreover, the Potency in test [8] was 55.1 µM (active).
As to `CC(O)(c1ccc(Cl)cc1)c1ccc(Cl)cc1`, the Potency result in test [3], in test [4] and in test [8] was “inactive” throughout. The call in test [6] was inactive.
In the case of `O=C1CCCCCCCCCCCCCC1`, the Potency entry in test [1], in test [4], in test [7] and in test [5] was “inactive” in each case. The outcome in test [6] was inactive.
Turning to `COc1cccc(-c2ccc(/C=C\CN3CCCCCC3)cc2Cl)c1`, the Potency result in test [3] and in test [2] was “inactive” each time. Also, the Potency in test [4] was 43.4 µM (active); in test [5], 54.2 µM (active).
Consider `Clc1nc(C(Cl)(Cl)Cl)c(Cl)c(Cl)c1Cl`, for which the Potency was 61.1 µM (active) in test [3], 38.9 µM (active) in test [4], 30.6 µM (active) in test [5] and 17.4 µM (active) in test [8]. For the same compound, the Potency result in test [1] was “inactive”.
As to `O=C1c2ccccc2-c2n[nH]c3cccc1c23`, the Potency in test [3] was 29.8 µM (active).
With `CO/N=C(\C(=O)N[C@@H]1C(=O)N2C(C(=O)O)=C(COC(C)=O)CS[C@H]12)c1csc(N)n1` (stereo in doubt), in test [1], the Potency result was “inactive”.
Same read-out and setting: next, `CC(=O)Nc1ccc(OC(C)=O)cc1`: “inactive”.
For the compound `Cc1ccc2nc(-c3ccc(N)cc3)sc2c1S(=O)(=O)O`, the Potency in test [3] was 4.26 µM (active). Further, the Potency entry in test [1], in test [4], in test [5] and in test [8] was “inactive” in each case.
On to `CCCCCCCCCCCC[n+]1ccc2ccccc2c1`, for which, in test [3], the Potency entry is “inactive”.
For `CCCCCCCC[N+](C)(C)CCCCCCCC`, the Potency entry in test [3], in test [1] and in test [2] was “inactive” each time.
For `CS(=O)(=O)c1ccc([C@@H](CC2CCCC2)C(=O)Nc2cnccn2)cc1Cl`, the Potency entry in test [3] is “inactive”.
Still for that read-out and setting: next, `CC(=O)N(C)C`: “inactive”.
As for `CN1CCN(c2ccccc2/C=C2\SCCN(c3ccc(Cl)c(Cl)c3)C2=O)CC1`, the Potency result in test [3] is “inactive”. Besides, the results for the Potency in test [4], in test [5] and in test [8] were 49 µM (active), 24.3 µM (active) and 54.9 µM (active), respectively.
Consider `CN1CCN(CCCN2c3ccccc3Sc3ccc(Cl)cc32)CC1`, for which the figures for the Potency in test [3], in test [1] and in test [5] were 9.44 µM (active), 23.7 µM (active) and 29.8 µM (active), respectively. Further, the Potency entry in test [8] was “inactive”. The result in test [6] was inactive.
As to `CN[C@H]1CC[C@@H](c2ccc(Cl)c(Cl)c2)c2ccc(S(N)(=O)=O)cc21`, the Potency entry in test [3] and in test [8] was “inactive” in each case. For the same compound, the results for the Potency in test [1], in test [4] and in test [5] were 61.1 µM (active), 49 µM (active) and 24.3 µM (active), respectively. Also, in test [6], the call was inactive.
In the case of `Cc1cc(CC(C)CC(C)(C)C)n(O)c(=O)c1` (centres undefined) (tested in a mixture with another compound), the Potency entry in test [3], in test [1] and in test [2] was “inactive” in each case.
For `O=C(CCCCCCCCc1cccnc1)N1CCC(C=C(c2ccccc2)c2ccccc2)CC1`, the Potency result in test [3], in test [1] and in test [8] was “inactive” throughout. Also, the figures for the Potency in test [4] and in test [5] were 19.5 µM (active) and 15.4 µM (active), respectively.
On to `CN1[C@@H](CC(=O)c2ccccc2)CCC[C@H]1C[C@H](O)c1ccccc1`, for which the Potency result in test [3], in test [1] and in test [2] was “inactive” in each case.
`CC[C@@H](C(=O)[C@@H](C)[C@@H](O)[C@H](C)CCc1ccc(C)c(O)c1C(=O)O)[C@H]1O[C@](CC)([C@H]2CC[C@](O)(CC)[C@H](C)O2)C[C@@H]1C`: the Potency entry in test [3] and in test [2] was “inactive” in each case.
Consider `Cc1cc(N)c2ccccc2[n+]1CCCCCCCCCC[n+]1c(C)cc(N)c2ccccc21`, for which the Potency entry in test [3], in test [1] and in test [2] was “inactive” throughout.
`CCCCCCCC1CCC(=O)O1` (centres undefined): the Potency entry in test [3] is “inactive”.

The values above are taken from PubChem BioAssay (Tox21).
